Compound activity: PubChem BioAssay, National Center for Advancing Translational Sciences (NCATS)
Hits are enriched below; roughly 3% of the tested compounds scored in any of these assays.
BCR signal inh: inhibitors of chronic active B-cell receptor signaling | ABC-DLBCL IkBa-CBG/CBR reporter, luminescence ratio, 4 h | Potency, µM (top dose mostly 46.1 µM), actives largely listed as inhibitors | hit rate 0.05% among 340,000; active = well fitted inhibition curve with a large enough effect in the signal ratio, with a control signal flat, not every such curve was filed as active; inconclusive = small, poorly fitted or top-dose-only effect, or effect the other way, or a change in a side signal; the % refers to the signal ratio
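TMD8 ABC-DLBCL cells carrying doxycycline-inducible green luciferase fused to IkappaBalpha plus unfused red luciferase were exposed to compounds (up to 46 uM) for 4 hrs at 37C. Activity came from the overlap-corrected green/red luminescence ratio.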
ALOX12 inh: ALOX12 (human) lipoxygenase inhibition; P18054; purified 12hLO, xylenol orange hydroperoxide absorbance; Potency, µM (doses to about 108 µM), usual class: inhibitors; hit rate 1.1% among 580,000; AID 1671190; active = well fitted inhibition curve with a large enough effect; inconclusive = small, poorly fitted or top-dose-only effect, or another doubt; inactive = no such curve, though single readings can be large or run the other way
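Hydroperoxide product was detected by ferrous iron/xylenol orange as the 573 to 405 nm absorbance ratio. Arachidonic acid at 40 uM (final) was turned over for 30 min at room temperature by 150 nM human 12hLO, pH 7.0 Hepes buffer, after 15 min compound preincubation.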
KCNH2 WT inh: inhibitors of human wildtype KCNH2 potassium channel; U2OS, BacMam KCNH2, thallium flux FluxOr; stronger effect = lower value; activity change, % at 1.84 µM; hit rate 0.37% among 340,000;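 active = maximum activity change below -70%; inconclusive = maximum activity change between -70% and -50%; inactive = maximum activity change above -50%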
Target sequence (Q12809 whole entry, looked up): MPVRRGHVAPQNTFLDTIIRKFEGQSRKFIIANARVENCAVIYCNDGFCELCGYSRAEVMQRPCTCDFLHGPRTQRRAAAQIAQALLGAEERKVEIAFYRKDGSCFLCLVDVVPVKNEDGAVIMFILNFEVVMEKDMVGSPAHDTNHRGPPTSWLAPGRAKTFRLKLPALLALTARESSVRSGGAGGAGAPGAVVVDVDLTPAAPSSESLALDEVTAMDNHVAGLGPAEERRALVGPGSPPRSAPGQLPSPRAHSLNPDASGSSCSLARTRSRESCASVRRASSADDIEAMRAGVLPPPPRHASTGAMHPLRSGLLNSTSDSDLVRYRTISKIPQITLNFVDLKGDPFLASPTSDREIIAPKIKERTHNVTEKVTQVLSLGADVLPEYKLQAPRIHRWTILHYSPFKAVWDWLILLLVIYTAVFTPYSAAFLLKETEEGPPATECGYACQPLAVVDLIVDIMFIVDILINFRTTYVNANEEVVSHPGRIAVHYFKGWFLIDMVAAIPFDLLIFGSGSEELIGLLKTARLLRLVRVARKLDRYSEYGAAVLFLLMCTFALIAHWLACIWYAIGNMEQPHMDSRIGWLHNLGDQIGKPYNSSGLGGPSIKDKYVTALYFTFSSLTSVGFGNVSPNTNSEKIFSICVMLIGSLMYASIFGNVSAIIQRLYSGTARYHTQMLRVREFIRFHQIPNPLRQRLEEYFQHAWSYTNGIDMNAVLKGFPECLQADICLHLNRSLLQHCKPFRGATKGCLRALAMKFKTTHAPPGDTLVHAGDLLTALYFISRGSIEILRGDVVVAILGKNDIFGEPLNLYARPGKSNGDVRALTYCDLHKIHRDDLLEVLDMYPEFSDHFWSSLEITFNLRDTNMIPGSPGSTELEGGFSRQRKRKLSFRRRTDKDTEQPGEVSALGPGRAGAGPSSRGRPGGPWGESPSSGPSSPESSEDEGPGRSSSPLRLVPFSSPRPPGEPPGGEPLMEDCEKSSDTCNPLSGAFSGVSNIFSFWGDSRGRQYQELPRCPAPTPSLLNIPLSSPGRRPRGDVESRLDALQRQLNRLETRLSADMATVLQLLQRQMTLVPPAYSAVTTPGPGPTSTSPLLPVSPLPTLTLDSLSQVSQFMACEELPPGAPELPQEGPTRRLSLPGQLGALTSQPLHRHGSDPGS
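U2OS cells were transduced with wild-type KCNH2 virus (2.03 x 10^8 / mL) for 4 h at room temperature, then cultured overnight at 37 C. Thallium flux was read with FluxOr dye. Rate constants were normalized to DMSO controls.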
LDHA inh: LDHA (human) enzyme inhibition; activity change, % (values are at about 110 or 230 µM); purified LDHA, NADH/diaphorase-resazurin fluorescence; stronger effect = lower value; AID 1347041; P00338; hit rate 0.15% among 480,000; in the data active = activity change below about -30%; inconclusive = mostly about -25% to -30%
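Remaining NADH was detected by diaphorase (0.133 mg/mL) converting 37 µM resazurin to fluorescent resorufin, read at 0 and 20 minutes. The preceding 5-minute room-temperature reaction used 2 nM LDHA, 0.2 mM sodium pyruvate and 0.06 mM NADH at pH 7.4.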
KCNH2 3.1 block: blocks the human KCNH2 3.1 channel isoform; U2OS KCNH2 3.1, thallium flux FluxOr; stronger effect = lower value; activity change, % (tested at about 1.8 µM); hit rate 0.95% among 340,000; AID 720553;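 active = maximum activity change below -70%; inconclusive = maximum activity change from -70% to -50%; inactive = maximum activity change above -50%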;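 note: thallium influx rate constant from kinetic fluorescence after stimulation buffer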
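We transduce U2OS cells with the mutant 3.1 virus, culture them overnight, load FluxOr with Red40 quencher for 45 min, then add stimulation buffer and read kinetically for 2 min to derive a normalized rate constant.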
ClpP mod: qHTS Assay for Activators of ClpP | purified B. subtilis ClpP, FRET peptide cleavage, 20 min | ATP-dependent Clp protease proteolytic subunit (Bacillus subtilis (strain 168)), P80244 | AID 651965, 2013 | hit rate 1.9% among 340,000 | Potency, µM (highest dose often 57.5 µM); active = well fitted falling curve with a large enough effect; inconclusive = small, poorly fitted or top-dose-only effect; inactive = no such curve, though single readings can be large or run the other way; note: the source files actives as falling curves though it sought activators and does not explain the sign; nearly all actives have a fitted effect of over 65% in size
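ClpP 10 microg/mL final, pH 8 Tris/KCl buffer with BSA, glycerol, Tween-20; compound pinned in; FRET-FV substrate; RT 20 min; Ex320/Em430; ΔFRET vs ADEP 5.8 microM, DMSO, no enzyme.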
Each line names hits and unclear results; the compound was inactive in the other large screens; ! = not confirmed by another sample.

COc1ccc(-c2ccccc2)cc1N1C(=O)[C@@H]2C[C@H]1CN2Cc1nc[nH]c1C	none (no result: BCR signal inh, KCNH2 WT inh, LDHA inh, KCNH2 3.1 block, ClpP mod)
O=C(CN1CCC(n2nnc3ccccc32)CC1)Nc1ccc2c(c1)CCC2	none
CC(=O)c1c(O)cc(=O)n(-c2ccccc2)c1-c1ccc(C)cc1	none
N#CC(c1ccccn1)(c1ncc(C(F)(F)F)cc1Cl)N1CCOCC1 (stereo not drawn)	ClpP mod inconclusive
COCCOc1nc2c(c(=O)n(C)c(=O)n2C)n1Cc1ccccc1	ALOX12 inh inconclusive (no result: BCR signal inh, KCNH2 WT inh, KCNH2 3.1 block, ClpP mod)
COc1cccc(C2CCCN2C(=O)NCCn2ccnc2)c1 (stereo not drawn)	ALOX12 inh inconclusive (no result: BCR signal inh, KCNH2 WT inh, KCNH2 3.1 block, ClpP mod)
COc1ccc(C(=O)/C=C/c2ccc(OCC#N)c(OC)c2)cc1	ALOX12 inh inconclusive (no result: BCR signal inh, KCNH2 WT inh, KCNH2 3.1 block, ClpP mod)
COc1ccc2oc(-c3ccc(C)c(NC(=O)CSc4ccc(Cl)cc4)c3)nc2c1	BCR signal inh inconclusive, ClpP mod 11.2µM!
COc1cc(NS(=O)(=O)c2c(C)oc3c(F)c(F)c(F)c(F)c23)cc(OC)c1OC	KCNH2 WT inh -78.2
O=C(NC1CC2CCC1C2)c1ccc(I)cc1 (stereo not drawn)	none (no result: BCR signal inh, KCNH2 WT inh, KCNH2 3.1 block, ClpP mod)
O=C(CN1CCCc2ccccc21)N/N=C/c1ccc(F)cc1F	BCR signal inh inconclusive (no result: ClpP mod)
COC(=O)c1c(N)c(-c2nc3ccccc3s2)nn1-c1ccccc1	ALOX12 inh inconclusive (no result: BCR signal inh, KCNH2 WT inh, KCNH2 3.1 block, ClpP mod)
COc1ccc(-c2cc(-c3ccccc3)nc(SCC(=O)Nc3nccs3)c2C#N)cc1	ClpP mod 28µM
Cc1ccccc1-c1nnc(-c2ccccc2)o1	BCR signal inh inconclusive, ClpP mod inconclusive
Cc1cc(N2CCN(C(=O)c3ccco3)CC2)n2nc(-c3cccc(Cl)c3)cc2n1	ClpP mod 35.5µM
COCCn1c(SCCC#N)nnc1-c1ccc(Cl)cc1	none (no result: BCR signal inh, KCNH2 WT inh, KCNH2 3.1 block, ClpP mod)
O=[N+]([O-])c1ccc(NC2CCN(Cc3ccccc3)CC2)c([N+](=O)[O-])c1	KCNH2 WT inh -74.2, KCNH2 3.1 block -96.5
Cc1ccc(C)c(-n2nnc(C(=O)NC(C)C)c2N)c1	none (no result: BCR signal inh, KCNH2 WT inh, KCNH2 3.1 block, ClpP mod)
CCN(CC)c1ccc2cc(-c3nc(-c4cccs4)no3)c(=O)oc2c1	ClpP mod inconclusive (no result: BCR signal inh, KCNH2 WT inh, KCNH2 3.1 block)
O=C(C=C(Sc1ccccc1)Sc1ccccc1)C(F)(F)F	ALOX12 inh 35.5µM (no result: BCR signal inh, KCNH2 WT inh, KCNH2 3.1 block, ClpP mod)
Cc1ccc(CSc2nnnn2C)cc1	KCNH2 3.1 block -98.0
Cc1ccccc1NC(=O)CN1C(=O)N/C(=C\c2cn(-c3cccc(C(=O)O)c3)cn2)C1=O	none (no result: BCR signal inh, ALOX12 inh, KCNH2 WT inh, KCNH2 3.1 block, ClpP mod)
COc1ccc(NC(=O)CN(C)C(=O)c2cc(-c3ccco3)nc3ccccc23)cc1	ALOX12 inh inconclusive
O=C(O)CCNC(=O)c1ccc(N=Nc2ccc(O)c(C(=O)O)c2)cc1	ALOX12 inh 34µM (no result: BCR signal inh, KCNH2 WT inh, LDHA inh, KCNH2 3.1 block, ClpP mod)
Cc1nc(Cl)sc1C(=O)Nc1ccc(Cl)cc1	ALOX12 inh inconclusive, ClpP mod 28µM
O=c1oc2c(-c3ccc([N+](=O)[O-])cc3)cc(O)cc2s1	ALOX12 inh 40µM (no result: ClpP mod)
CC(C)CCNC(=O)C12CN(Cc3ccccc3)CC1C(c1ccc([N+](=O)[O-])cc1)=NO2 (stereo not drawn)	ALOX12 inh inconclusive, KCNH2 3.1 block -107
COC(=O)NCc1ccc(OC)c(OC)c1	ALOX12 inh inconclusive (no result: BCR signal inh, KCNH2 WT inh, KCNH2 3.1 block, ClpP mod)
O=C(NCCc1ccccc1)C1CCN(Cc2cccc3ccccc23)CC1	ALOX12 inh inconclusive, ClpP mod 15.8µM
c1csc(-c2nnsc2-c2nc3ccccc3[nH]2)c1	none
Cc1ccccc1CN1CCC2(CC1)OC(=O)N(Cc1ccc(O)cc1)C2(C)c1ccccc1 (stereo not drawn)	none (no result: BCR signal inh, KCNH2 WT inh, LDHA inh, KCNH2 3.1 block, ClpP mod)
Cc1cccc(NC(=O)/C=C/c2cccs2)c1C	none (no result: BCR signal inh, KCNH2 WT inh, KCNH2 3.1 block, ClpP mod)
O=C1CCCC/C1=C\Nc1ccccc1C(=O)O	ClpP mod 32µM
CC(C)(C)C(=O)n1nc(-c2ccccc2)oc1=O	ClpP mod 31.6µM
Cc1cc(S(=O)(=O)N2CCCC(Cn3cnc4cccnc43)C2)ccc1F (stereo not drawn)	none (no result: BCR signal inh, KCNH2 WT inh, LDHA inh, KCNH2 3.1 block, ClpP mod)
C/C=C/c1ccc(OCC(O)CNCCc2ccc(OC)cc2)c(OC)c1 (stereo not drawn)	ALOX12 inh inconclusive, KCNH2 3.1 block -71.0
